We go through 19 molecules from PubChem BioAssay (EPA / NIEHS).

Each structure is given as a SMILES string. Inconclusive results are not listed. Calls of active or inactive are those of the source. Rule for the calls: active = hit-call score of the fitted dose curve at least 0.9, where 1 is the maximum; inconclusive = response in the unintended direction; inactive = score below 0.9.

One test relates to NCBI gene 24521. Briefly: NVS_IC_rKATPCh: NovaScreen (NVS) Ion Channel Assay for rat Potassium Channel, ATP-Sensitive (KATPCh) (AID 2283319). The essentials:
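Rat cortical membranes; radioligand binding at ATP-sensitive K channel site, filter-based scintillation counting 2 h after dosing. Single-point duplicate screen at 25 uM, hits rerun in concentration-response up to 50 uM; loss of signal versus DMSO.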

Test [1] deals with bovine Gamma-Aminobutyric Acid Type A Receptor BDZ, alpha 5 site (GABARa5), GABRA5 (gene 523515) (UniProt Q08E50). As to the kind of experiment: NVS_LGIC_bGABARa5: NovaScreen (NVS) Ligand-Gated Ion Channel Assay for bovine Gamma-Aminobutyric Acid Type A Receptor BDZ, alpha 5 site (GABARa5) (AID 2283323). The essentials:
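Radioligand competitive displacement binding on bovine hippocampal membranes, read 1 hr after dosing by filter-based scintillation counting. Primary screen at 25 uM in duplicate; actives (e.g. ≥30% inhibition) then run in concentration-response up to 50 uM.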

The target in test [2] is human Peripheral-type Benzodiazepine Receptor (PBR), TSPO (gene 706) (UniProt P30536). As to the kind of experiment: NVS_MP_hPBR: NovaScreen (NVS) Membrane Protein Assay for human Peripheral-type Benzodiazepine Receptor (PBR) (AID 2283331).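 Note: hits reduce radioligand binding relative to DMSO baseline.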 The essentials: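 Radioligand displacement on human colonic cell membranes, 1 h incubation; bound radioactivity by filtration and scintillation counting. Primary screen in duplicate at 25 uM single concentration, actives followed up in concentration series; loss of binding versus DMSO.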

The target in test [3] is Sodium channel protein type 1 subunit alpha (Rattus norvegicus) (UniProt P04774). Briefly: NVS_IC_rNaCh_site2: NovaScreen (NVS) Ion Channel Assay for rat Sodium Channel, Site 2 (NaCh) (AID 2283322).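 Note: hit means loss of radioligand binding signal relative to DMSO so AC50 marks displacement.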 In short, it runs like this: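 Membranes: rat forebrain. Format: competitive radioligand displacement, filter separation, scintillation readout, 1 h exposure. Primary screen in duplicate at 25 uM; actives retested in concentration series.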

Test [4] addresses rat Thyrotropin Releasing Hormone Receptor (TRH), Trhr (gene 25570) (UniProt Q01717). As to the kind of experiment: NVS_GPCR_rTRH: NovaScreen (NVS) G Protein-Coupled Receptor Assay for rat Thyrotropin Releasing Hormone Receptor (TRH) (AID 2283329).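 Note: hit means lower bound tracer signal versus DMSO baseline.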 In short, it runs like this:
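Competitive radioligand binding on rat forebrain membrane preparations, with filtration and scintillation readout after 4 h. Primary testing in duplicate at 25 uM; actives confirmed in concentration-response. DMSO defined baseline.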

The target of test [5] is rat Glutamate, AMPA Site (AMPA), Gria1 (gene 50592) (UniProt P19490). Briefly: NVS_LGIC_rAMPA: NovaScreen (NVS) Ligand-Gated Ion Channel Assay for rat Glutamate, AMPA Site (AMPA) (AID 2283324). In short, it runs like this: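 Rat forebrain membranes; radioligand binding read 1 h after dosing by filtration and scintillation counting. Duplicate single-point screen at 25 uM, then concentration-response to 50 uM for threshold hits (e.g. 30% inhibition); loss of signal vs DMSO.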

Test [6] is described as follows: NVS_IC_rCaDHPRCh_L: NovaScreen (NVS) Ion Channel Assay for rat Calcium Channel, Type L, Dihydropyridine Site (CaDHPRCh_L) (AID 2283320). Here is the method:
NVS_IC_rCaDHPRCh_L is a biochemical, single-readout assay that uses extracted gene-proteins from Rat cortical membranes in a tissue-based cell-free assay. Measurements were taken 1 hour after chemical dosing in a 48-well plate.NVS_IC_rCaDHPRCh_L is one of one assay component(s) measured or calculated from the NVS_IC_rCaDHPRCh_L assay. It is designed to make measurements of radioligand binding, a form of binding reporter, as detected with scintillation counting signals by Filter-based radiodetection technology.Data from the assay component NVS_IC_rCaDHPRCh_L was analyzed into 1 assay endpoint. This assay endpoint, NVS_IC_rCaDHPRCh_L, was analyzed in the positive analysis fitting direction relative to DMSO as the negative control and baseline of activity. Using a type of binding reporter, loss-of-signal activity can be used to understand changes in the binding as they relate to the gene Cacna1a. Furthermore, this assay endpoint can be referred to as a primary readout, because the performed assay has only produced 1 assay endpoint. To generalize the intended target to other relatable targets, this assay endpoint is annotated to the ion channel intended target family, where the subfamily is calcium channel.
Binding assays used specific radioligands (tritiated, iodinated) with non-radioactive competitive displacement ligands in agonist or antagonist protocols (as indicated) and various reference compounds and inhibitors to titrate specific binding to receptors and transporters. Most enzyme assays (CYPs, kinases, phosphatases, proteases, HDACs) used recombinant protein and specific substrates (fluorescence mostly, some colorimetric and radioactive) and inhibitors, followed by a biochemical separation of substrate and product. All assays for the biochemical HTS were initially run in duplicate at a single concentration (10 uM for CYP450 assays and 25 uM for all others). Assay-chemical combinations meeting a pre-defined threshold (e.g., 30% inhibition and other criteria defined below) were then run in singleton concentration-response format with maximum concentration of 20 uM for CYPs and 50 uM for all others. Each assay was run with positive and negative controls, and concurrent controls on every plate. The follow-up (secondary) screen tested active chemical-pairs in concentration series, as well as a few additional assays not tested in the primary screen, some selected negative inactives, and several cases re-run in the concentration series for confirmatory purposes.

Test [7] addresses human Serotonin, 5-Hydroxytryptamine Receptor 3 (5HT3), HTR3A (gene 3359) (UniProt P46098). As to the kind of experiment: NVS_LGIC_h5HT3: NovaScreen (NVS) Ligand-Gated Ion Channel Assay for human Serotonin, 5-Hydroxytryptamine Receptor 3 (5HT3) (AID 2283325). The essentials:
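Radioligand displacement binding to human 5-HT3 from HEK293 membranes, read by filter-based scintillation counting after 1 h. Screen at 25 uM in duplicate; chemicals passing threshold were retested in concentration-response up to 50 uM.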

Test [8] deals with rat Glutamate, NMDA Agonist Site (GluNMDA), Grin1 (gene 24408) (UniProt P35439). Briefly: NVS_LGIC_rGluNMDA_Agonist: NovaScreen (NVS) Ligand-Gated Ion Channel Assay for rat Glutamate, NMDA Agonist Site (GluNMDA) (AID 2283327). The essentials:
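Rat forebrain membranes, radioligand binding in the agonist-site protocol; 1 h after dosing; filter-based scintillation counting. Single-concentration duplicate screen at 25 uM, then concentration-response up to 50 uM for actives; gain-of-signal vs DMSO.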

Sequence of bovine Gamma-Aminobutyric Acid Type A Receptor BDZ, alpha 5 site (GABARa5), GABRA5 (gene 523515) (Q08E50 whole entry, looked up): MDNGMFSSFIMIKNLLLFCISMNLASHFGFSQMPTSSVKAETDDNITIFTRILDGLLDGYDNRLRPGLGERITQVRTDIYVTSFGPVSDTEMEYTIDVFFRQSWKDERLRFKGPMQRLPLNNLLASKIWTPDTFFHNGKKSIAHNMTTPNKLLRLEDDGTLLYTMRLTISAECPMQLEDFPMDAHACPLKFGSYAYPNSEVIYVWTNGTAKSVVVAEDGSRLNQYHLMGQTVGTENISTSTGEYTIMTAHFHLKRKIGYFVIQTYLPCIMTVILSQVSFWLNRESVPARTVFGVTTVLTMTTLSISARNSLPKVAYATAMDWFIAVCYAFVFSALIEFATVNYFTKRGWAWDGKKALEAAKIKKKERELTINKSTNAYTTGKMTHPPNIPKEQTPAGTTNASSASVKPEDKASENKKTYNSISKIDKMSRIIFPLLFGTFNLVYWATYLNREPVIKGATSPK
Sequence of rat Thyrotropin Releasing Hormone Receptor (TRH), Trhr (gene 25570) (Q01717 whole entry, looked up): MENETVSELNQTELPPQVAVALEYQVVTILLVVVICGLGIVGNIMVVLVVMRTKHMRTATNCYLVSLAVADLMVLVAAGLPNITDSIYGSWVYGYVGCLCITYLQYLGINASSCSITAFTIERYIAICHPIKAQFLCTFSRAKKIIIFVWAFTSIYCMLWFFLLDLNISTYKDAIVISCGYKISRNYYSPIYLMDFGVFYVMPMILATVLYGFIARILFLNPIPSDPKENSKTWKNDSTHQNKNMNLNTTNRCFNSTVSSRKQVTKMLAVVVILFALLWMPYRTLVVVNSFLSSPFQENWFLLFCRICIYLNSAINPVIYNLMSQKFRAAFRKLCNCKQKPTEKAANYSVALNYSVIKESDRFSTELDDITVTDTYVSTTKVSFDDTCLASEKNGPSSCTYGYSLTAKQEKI
Sequence of rat Glutamate, AMPA Site (AMPA), Gria1 (gene 50592) (P19490 whole entry, looked up): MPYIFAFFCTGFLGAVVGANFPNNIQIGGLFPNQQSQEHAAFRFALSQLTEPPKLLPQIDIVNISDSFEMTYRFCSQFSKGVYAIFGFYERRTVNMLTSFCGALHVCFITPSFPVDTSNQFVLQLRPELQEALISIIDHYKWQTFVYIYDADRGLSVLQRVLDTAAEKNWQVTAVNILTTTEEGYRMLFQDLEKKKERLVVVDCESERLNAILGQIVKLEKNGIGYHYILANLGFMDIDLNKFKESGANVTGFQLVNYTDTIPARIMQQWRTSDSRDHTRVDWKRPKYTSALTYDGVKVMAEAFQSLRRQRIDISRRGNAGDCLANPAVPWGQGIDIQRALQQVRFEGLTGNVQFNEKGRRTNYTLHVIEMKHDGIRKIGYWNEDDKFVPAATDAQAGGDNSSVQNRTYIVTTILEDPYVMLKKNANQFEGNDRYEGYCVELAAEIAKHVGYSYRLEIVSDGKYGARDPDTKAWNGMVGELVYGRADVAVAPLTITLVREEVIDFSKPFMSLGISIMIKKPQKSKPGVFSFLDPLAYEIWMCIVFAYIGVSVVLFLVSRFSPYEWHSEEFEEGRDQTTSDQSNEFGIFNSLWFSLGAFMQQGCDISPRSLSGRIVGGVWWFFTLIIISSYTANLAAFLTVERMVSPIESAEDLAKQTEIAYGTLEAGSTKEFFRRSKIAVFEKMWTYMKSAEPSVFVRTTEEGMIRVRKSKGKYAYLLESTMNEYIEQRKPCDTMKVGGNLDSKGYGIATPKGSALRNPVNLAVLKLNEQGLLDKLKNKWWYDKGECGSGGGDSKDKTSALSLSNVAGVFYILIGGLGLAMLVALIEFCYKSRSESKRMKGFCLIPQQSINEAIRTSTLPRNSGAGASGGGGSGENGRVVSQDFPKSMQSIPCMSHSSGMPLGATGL
Sequence of human Peripheral-type Benzodiazepine Receptor (PBR), TSPO (gene 706) (P30536 whole entry, looked up): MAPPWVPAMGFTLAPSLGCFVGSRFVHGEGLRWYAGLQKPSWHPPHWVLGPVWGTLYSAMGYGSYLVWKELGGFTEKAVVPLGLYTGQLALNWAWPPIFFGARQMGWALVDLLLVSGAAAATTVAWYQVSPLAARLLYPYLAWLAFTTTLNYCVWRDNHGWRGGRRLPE
Sequence of human Serotonin, 5-Hydroxytryptamine Receptor 3 (5HT3), HTR3A (gene 3359) (P46098 whole entry, looked up): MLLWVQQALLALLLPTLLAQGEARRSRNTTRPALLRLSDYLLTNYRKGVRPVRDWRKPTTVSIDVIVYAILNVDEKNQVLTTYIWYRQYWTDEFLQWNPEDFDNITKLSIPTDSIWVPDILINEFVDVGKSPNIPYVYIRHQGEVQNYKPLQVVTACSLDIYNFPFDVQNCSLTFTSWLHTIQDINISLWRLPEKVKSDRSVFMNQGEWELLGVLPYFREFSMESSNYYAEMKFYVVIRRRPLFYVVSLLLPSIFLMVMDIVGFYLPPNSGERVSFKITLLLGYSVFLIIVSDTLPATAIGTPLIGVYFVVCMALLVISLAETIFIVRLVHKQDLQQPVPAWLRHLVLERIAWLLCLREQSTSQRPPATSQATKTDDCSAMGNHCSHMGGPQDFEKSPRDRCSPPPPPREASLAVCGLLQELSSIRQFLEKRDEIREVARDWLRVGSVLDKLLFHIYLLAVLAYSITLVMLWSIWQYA

Consider `CC1=NNC(=O)N(/N=C/c2cccnc2)C1`, for which the outcome (in the test with NCBI gene 24521; in [1]; in [2]) was inactive.
With `CCC(=O)Nc1ccc(Cl)c(Cl)c1`, the result in test [3] and in test [4] was inactive. For the same molecule, the AC50 in test [2] was 15.6 µM (active).
In the case of `CN(C)[C@@H]1C(=O)C(C(N)=O)=C(O)[C@@]2(O)C(=O)C3=C(O)c4c(O)cccc4[C@@](C)(O)[C@H]3[C@H](O)[C@@H]12`, the call in test [5] was inactive. In test [2], the AC50 was 12.9 µM (active).
On to `CC(C1CC1)C(O)(Cn1cncn1)c1ccc(Cl)cc1` (stereo not given), for which the call in test [3], in test [4] and in [2] was inactive.
On to `FC(F)C(F)(F)OCC(Cn1cncn1)c1ccc(Cl)cc1Cl` (stereo not given), for which the figures for the AC50 in [6], in [3] and in test [2] were 12.6 µM (active), 25 µM (active) and 19.4 µM (active), respectively. Besides, in [4], the result was inactive.
Take `CN1COCN(Cc2cnc(Cl)s2)C1=N[N+](=O)[O-]`: the result in [6] was inactive.
In the case of `C#CCC1=C(C)C(OC(=O)C2C(C=C(C)C)C2(C)C)CC1=O` (stereo not given), the call in test [7] and in [2] was inactive.
For `CCCOCC(=Nc1ccc(Cl)cc1C(F)(F)F)n1ccnc1`, the result in test [6] and in test [3] was inactive. In addition, the half-maximal activity concentration (AC50) in test [2] is 8.63 µM (active).
Take `CNC(=O)ON=C(SC)C(=O)N(C)C`: the outcome (in the test on NCBI gene 24521; in [2]) was inactive.
With `S=C1NCCN1`, the molecule was called inactive in test [5] and in test [2].
`CCCCOC(=O)c1ccccc1C(=O)O`: the molecule was called inactive in [1] and in test [2].
`CN(C)C(=O)Nc1cccc(C(F)(F)F)c1`: the AC50 in the test with NCBI gene 24521 is 10.9 µM (active); in test [2], 17.9 µM (active).
Take `COP(=O)(OC)OC(Br)C(Cl)(Cl)Br` (stereo not given): the result with NCBI gene 24521 was inactive.
Take `O=[N+]([O-])c1cc(C(F)(F)F)c(Cl)c([N+](=O)[O-])c1Nc1ncc(C(F)(F)F)cc1Cl`: the call in [1] and in test [4] was inactive.
With `Nc1c(Cl)cc([N+](=O)[O-])cc1Cl`, the outcome in test [3], in test [4] and in test [2] was inactive.
On to `Cc1cc(C2CC2)nc(Nc2ccccc2)n1`, for which the AC50 was 9.68 µM (active) in test [3] and 25 µM (active) in test [2].
For the molecule `CC(C)=CC1C(C(=O)OCN2C(=O)C3=C(CCCC3)C2=O)C1(C)C` (stereo not given), the AC50 in test [6] was 38.2 µM (active); in test [2], 13.5 µM (active). Moreover, the molecule was classed as inactive in [5].
Turning to `Nc1nc(N)nc(NC2CC2)n1`, the result in the test on NCBI gene 24521 was inactive.
Consider `CC[C@H](C)[C@H]1O[C@]2(C=C[C@@H]1C)C[C@@H]1C[C@@H](C/C=C(\C)[C@@H](O[C@H]3C[C@H](OC)[C@@H](O[C@H]4C[C@H](OC)[C@@H](NC)[C@H](C)O4)[C@H](C)O3)[C@@H](C)/C=C/C=C3\CO[C@@H]4[C@H](O)C(C)=C[C@@H](C(=O)O1)[C@]34O)O2`, for which the AC50 in test [6] is 4.83 µM (active); in [3], 16.6 µM (active); in [1], 1.56 µM (active); in test [8], 16.4 µM (active).

A word on the AC50: it is the concentration at which the activity in the assay is half-maximal.
